# In the supplement of paper PMC11732987, “Enantioselective OTUD7B fragment discovery through chemoproteomics screening and high-throughput optimisation” (Communications Chemistry, 2025):
# A number with no mark means an inactive call.
# Experiments:
# Assay in all cases: log2 ratio of Biotin-Ahx-Ub-VS probe labelling (fragment/DMSO); higher = less target engagement (more negative = stronger competition), active = hit call of the paper (q ≤ 0.05, log2 ratio ≤ -1)
# Details in all cases: compound concentration: 200 uM; treatment time: 3 h
# ALG13 = target: T1, ALG13 (UniProt Q9NP73)
# T1 sequence (whole entry): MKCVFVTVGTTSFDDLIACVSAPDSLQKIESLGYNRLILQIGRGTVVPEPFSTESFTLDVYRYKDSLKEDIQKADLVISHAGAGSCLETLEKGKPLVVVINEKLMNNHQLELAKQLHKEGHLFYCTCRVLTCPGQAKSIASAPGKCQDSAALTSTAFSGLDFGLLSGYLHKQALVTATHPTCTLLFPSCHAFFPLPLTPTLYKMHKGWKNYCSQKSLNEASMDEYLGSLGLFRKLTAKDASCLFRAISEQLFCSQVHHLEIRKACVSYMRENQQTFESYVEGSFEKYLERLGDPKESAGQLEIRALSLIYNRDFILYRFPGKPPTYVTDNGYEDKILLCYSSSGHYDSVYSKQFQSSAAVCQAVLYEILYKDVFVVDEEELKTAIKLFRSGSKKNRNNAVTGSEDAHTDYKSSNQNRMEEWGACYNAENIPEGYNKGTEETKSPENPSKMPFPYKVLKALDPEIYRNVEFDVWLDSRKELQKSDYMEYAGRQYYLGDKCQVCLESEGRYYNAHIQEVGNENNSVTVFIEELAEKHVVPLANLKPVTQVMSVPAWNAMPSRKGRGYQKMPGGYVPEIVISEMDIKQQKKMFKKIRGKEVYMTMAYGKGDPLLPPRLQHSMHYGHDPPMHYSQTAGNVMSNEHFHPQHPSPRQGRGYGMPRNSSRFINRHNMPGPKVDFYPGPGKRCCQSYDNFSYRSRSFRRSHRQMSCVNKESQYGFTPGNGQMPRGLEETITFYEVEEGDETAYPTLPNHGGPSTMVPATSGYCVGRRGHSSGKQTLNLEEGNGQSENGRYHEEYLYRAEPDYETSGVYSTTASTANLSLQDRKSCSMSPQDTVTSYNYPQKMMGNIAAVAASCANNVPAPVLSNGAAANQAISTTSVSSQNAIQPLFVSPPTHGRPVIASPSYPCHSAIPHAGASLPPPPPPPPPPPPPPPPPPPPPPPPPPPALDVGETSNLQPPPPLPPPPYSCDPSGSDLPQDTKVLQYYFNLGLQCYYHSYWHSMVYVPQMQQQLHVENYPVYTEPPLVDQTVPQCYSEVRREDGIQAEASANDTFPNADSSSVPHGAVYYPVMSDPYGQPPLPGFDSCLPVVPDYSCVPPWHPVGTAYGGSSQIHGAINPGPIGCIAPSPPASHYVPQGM
# Procedure, shortened: (§1)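 Fragment (200 µM) or vehicle was incubated for 3 h with triplicate HEK293T lysate samples of 495 µg, which were then treated with Biotin-Ahx-Ub-VS at 0.5 µM final for 1 h. Labelled DUBs were enriched on NeutrAvidin, digested with LysC and trypsin, and analysed by diaPASEF LC-MS/MS. Values are average log2 fragment/vehicle ratios from an unpaired t-test on global-median-normalised Spectronaut label-free quantities, using proteins with ≥2 unique peptides.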
# ATXN3 = ATXN3 (UniProt P54252)
# ATXN3, sequence (P54252 whole entry): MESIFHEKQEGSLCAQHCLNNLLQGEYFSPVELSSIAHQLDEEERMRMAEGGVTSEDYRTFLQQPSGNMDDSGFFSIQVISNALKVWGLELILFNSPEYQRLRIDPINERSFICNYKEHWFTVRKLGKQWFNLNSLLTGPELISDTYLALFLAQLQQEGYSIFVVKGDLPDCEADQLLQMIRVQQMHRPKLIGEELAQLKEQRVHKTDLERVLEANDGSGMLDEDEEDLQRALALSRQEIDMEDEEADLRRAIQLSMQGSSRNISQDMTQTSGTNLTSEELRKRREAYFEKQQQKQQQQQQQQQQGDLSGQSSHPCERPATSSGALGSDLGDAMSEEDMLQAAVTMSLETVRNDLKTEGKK
# Procedure, shortened: as §1
# BAP1 = target: T2, BAP1 (UniProt Q92560)
# T2 sequence (whole entry): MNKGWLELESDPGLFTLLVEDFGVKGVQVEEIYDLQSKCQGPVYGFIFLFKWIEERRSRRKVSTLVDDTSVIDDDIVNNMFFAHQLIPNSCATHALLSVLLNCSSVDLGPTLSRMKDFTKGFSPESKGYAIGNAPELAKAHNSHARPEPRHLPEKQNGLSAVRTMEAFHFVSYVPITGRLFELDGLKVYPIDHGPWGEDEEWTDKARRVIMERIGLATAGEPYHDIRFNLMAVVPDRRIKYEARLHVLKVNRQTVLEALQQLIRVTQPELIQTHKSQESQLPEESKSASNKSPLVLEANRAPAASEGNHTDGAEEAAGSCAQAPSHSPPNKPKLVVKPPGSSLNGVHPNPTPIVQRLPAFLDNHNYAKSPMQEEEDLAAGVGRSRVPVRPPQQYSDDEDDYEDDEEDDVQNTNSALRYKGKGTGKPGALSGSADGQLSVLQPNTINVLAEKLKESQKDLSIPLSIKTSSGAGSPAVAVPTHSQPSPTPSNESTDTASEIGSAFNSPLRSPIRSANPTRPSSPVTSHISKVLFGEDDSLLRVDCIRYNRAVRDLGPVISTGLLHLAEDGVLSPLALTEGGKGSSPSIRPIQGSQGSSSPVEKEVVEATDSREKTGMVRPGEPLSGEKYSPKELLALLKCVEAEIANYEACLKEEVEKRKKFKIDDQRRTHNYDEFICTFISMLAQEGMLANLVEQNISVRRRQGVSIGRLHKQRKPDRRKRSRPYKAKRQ
# Procedure, shortened: as §1
# EIF3F = EIF3F (UniProt O00303)
# EIF3F, sequence (O00303 whole entry): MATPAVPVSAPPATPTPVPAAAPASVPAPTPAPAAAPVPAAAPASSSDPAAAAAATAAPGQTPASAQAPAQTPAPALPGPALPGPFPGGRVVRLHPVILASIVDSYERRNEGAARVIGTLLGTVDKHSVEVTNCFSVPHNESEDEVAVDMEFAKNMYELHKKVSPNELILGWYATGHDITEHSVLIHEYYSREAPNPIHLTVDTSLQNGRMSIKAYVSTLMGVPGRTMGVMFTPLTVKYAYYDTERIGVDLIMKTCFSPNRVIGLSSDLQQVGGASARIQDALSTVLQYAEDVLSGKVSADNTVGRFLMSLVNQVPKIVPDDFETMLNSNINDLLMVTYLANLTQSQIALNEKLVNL
# Procedure, shortened: as §1
# EIF3H = EIF3H (UniProt O15372)
# EIF3H, sequence (O15372 whole entry): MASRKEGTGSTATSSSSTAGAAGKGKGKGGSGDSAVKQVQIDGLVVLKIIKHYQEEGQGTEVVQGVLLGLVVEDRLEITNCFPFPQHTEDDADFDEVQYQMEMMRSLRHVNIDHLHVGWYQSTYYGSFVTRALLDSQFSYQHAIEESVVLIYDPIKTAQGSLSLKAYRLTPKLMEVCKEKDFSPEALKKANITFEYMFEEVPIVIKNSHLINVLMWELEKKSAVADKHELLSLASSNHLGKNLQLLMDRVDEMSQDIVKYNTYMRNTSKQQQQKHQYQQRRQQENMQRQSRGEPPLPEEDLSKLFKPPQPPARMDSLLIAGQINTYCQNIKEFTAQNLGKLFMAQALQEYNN
# Procedure, shortened: as §1
# FAM105A = target: T3, FAM105A (UniProt Q9NUU6)
# T3 sequence (whole entry): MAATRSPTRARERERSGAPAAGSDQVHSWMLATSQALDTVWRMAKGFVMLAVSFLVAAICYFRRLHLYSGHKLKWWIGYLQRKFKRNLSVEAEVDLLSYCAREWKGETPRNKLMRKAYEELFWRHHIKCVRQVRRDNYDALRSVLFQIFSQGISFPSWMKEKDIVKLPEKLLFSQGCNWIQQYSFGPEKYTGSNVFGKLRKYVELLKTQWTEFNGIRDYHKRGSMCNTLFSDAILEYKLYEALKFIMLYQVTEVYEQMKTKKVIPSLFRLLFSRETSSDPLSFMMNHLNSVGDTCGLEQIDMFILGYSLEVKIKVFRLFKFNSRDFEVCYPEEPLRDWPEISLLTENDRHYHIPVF
# Procedure, shortened: as §1
# OTUB1 = OTUB1 (UniProt Q96FW1)
# OTUB1, sequence (Q96FW1 whole entry): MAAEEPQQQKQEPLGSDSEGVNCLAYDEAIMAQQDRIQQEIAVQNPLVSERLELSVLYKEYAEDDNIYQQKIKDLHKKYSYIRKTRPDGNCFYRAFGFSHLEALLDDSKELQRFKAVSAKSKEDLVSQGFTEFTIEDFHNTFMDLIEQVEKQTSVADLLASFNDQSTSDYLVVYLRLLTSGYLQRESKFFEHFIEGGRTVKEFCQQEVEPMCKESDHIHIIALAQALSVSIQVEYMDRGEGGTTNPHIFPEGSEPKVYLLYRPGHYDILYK
# Procedure, shortened: as §1
# OTUD4 = target: T4, OTUD4 (UniProt Q01804)
# T4 sequence (whole entry): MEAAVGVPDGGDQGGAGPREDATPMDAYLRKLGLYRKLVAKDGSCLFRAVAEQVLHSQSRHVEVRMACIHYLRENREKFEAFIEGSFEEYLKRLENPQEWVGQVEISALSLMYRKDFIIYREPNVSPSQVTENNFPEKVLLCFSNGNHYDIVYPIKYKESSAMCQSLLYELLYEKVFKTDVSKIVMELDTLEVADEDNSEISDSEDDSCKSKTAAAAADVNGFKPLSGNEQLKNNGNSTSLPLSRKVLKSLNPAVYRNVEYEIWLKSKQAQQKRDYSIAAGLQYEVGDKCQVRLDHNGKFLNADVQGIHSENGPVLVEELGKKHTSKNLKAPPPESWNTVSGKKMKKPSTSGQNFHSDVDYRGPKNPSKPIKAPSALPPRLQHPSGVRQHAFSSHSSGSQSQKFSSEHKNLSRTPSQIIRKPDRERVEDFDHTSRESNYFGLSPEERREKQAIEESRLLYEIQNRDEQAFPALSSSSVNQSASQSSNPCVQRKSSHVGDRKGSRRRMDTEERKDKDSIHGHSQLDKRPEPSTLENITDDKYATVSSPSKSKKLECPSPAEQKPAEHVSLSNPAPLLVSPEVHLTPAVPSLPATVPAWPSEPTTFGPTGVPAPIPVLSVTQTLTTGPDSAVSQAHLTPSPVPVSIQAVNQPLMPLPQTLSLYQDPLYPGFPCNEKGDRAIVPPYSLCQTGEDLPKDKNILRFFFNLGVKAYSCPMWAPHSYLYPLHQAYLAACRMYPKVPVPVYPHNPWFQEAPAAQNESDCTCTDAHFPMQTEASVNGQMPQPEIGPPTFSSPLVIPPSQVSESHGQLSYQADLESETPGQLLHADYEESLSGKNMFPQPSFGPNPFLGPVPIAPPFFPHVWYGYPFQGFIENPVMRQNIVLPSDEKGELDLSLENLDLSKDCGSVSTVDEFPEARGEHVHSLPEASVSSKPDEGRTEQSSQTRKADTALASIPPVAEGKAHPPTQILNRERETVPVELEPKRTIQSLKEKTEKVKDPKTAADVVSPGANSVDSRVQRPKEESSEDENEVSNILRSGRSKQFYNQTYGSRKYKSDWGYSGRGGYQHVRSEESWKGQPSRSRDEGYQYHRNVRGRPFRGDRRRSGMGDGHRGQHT
# Procedure, shortened: as §1
# OTUD5 = target: T5, OTUD5 (UniProt Q96G74)
# T5 sequence (whole entry): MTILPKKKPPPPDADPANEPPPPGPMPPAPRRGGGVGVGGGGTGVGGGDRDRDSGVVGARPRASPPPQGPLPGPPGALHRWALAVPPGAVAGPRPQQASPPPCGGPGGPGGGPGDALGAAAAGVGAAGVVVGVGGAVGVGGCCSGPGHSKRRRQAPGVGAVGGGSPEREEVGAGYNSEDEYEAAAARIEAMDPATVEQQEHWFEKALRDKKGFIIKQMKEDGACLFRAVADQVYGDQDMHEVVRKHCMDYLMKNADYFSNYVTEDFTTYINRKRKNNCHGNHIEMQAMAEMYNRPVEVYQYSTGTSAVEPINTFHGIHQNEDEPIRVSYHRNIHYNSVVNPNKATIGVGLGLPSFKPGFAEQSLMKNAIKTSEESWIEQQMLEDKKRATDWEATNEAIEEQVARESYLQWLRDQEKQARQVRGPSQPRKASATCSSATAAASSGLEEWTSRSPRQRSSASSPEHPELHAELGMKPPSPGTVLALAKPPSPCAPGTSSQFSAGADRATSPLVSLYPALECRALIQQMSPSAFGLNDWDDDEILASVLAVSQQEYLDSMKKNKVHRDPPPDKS
# Procedure, shortened: as §1
structure (smiles),measurement,setting,value
O=C(CCl)NCCc1ccc(F)cc1,log2 ratio of Biotin-Ahx-Ub-VS probe labelling,ALG13,-0.037
same,log2 ratio of Biotin-Ahx-Ub-VS probe labelling,ATXN3,-0.166
same,log2 ratio of Biotin-Ahx-Ub-VS probe labelling,BAP1,-1.07 (active)
same,log2 ratio of Biotin-Ahx-Ub-VS probe labelling,EIF3F,0.0338
same,log2 ratio of Biotin-Ahx-Ub-VS probe labelling,EIF3H,0.194
same,log2 ratio of Biotin-Ahx-Ub-VS probe labelling,FAM105A,-0.364
same,log2 ratio of Biotin-Ahx-Ub-VS probe labelling,OTUB1,-0.291
same,log2 ratio of Biotin-Ahx-Ub-VS probe labelling,OTUD4,-0.143
same,log2 ratio of Biotin-Ahx-Ub-VS probe labelling,OTUD5,-0.544
